Several values for one entry are separate records, joined by “and”; a condition that tells them apart may be missing. Equal entries are not always repeated. Results filed as inconclusive are left out. Where a structure was tested more than once in an assay, its records may differ in their call. Activity calls are given as the source filed them. The calls were made as follows, unless noted: active = hit-call score of the fitted dose curve at least 0.9, where 1 is the maximum; inconclusive = response in the unintended direction; inactive = score below 0.9.
Assays:
[1] = system: Sodium/Iodide Symporter (NIS), SLC5A5 (gene 6528); test: CPHEA_Stoker_NIS_Inhibition_RAIU: CPHEA's Radioactive Iodide Uptake (RAIU) Assay for Sodium/Iodide Symporter (NIS) Inhibition, Stoker and Laws Labs (AID 2283841)
Procedure, shortened: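 hNIS-HEK293T-EPA cells incubated 2 h at room temperature with compound (0.001–100 uM, 0.5% DMSO) and 329 pM final 125I in HBSS/10 mM HEPES, pH 7.4. Intracellular 125I counted; normalised to DMSO maximal uptake, triplicate, three biological replicates.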

[2] = system: frog Estrogen Receptor (ER2), gene 100174814; test: ATG_frER2_XSP2: Attagene TRANS-FACTORIAL Multi-Species (XSP2) HepG2 Assay for frog Estrogen Receptor (ER2) (AID 2283828)
Procedure, shortened: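 Human liver HepG2, transient MRTU transfection (TRANS format, exogenous NR–Gal4). 24 h cpd exposure. Total RNA → RT → PCR → FAM label → HpaI cut → CE. Positive direction vs DMSO.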

[3] = biological target: Peroxisome proliferator-activated receptor gamma (Homo sapiens) (UniProt P37231); test: ATG_hPPARg_XSP2: Attagene TRANS-FACTORIAL Multi-Species (XSP2) HepG2 Assay for human Peroxisome Proliferator-activated Receptor gamma (PPARg) (AID 2283829);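 also: actives raise reporter mRNA above DMSO so AC50 reflects PPARg activation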
Chain of Peroxisome proliferator-activated receptor gamma (Homo sapiens) (P37231 whole entry, looked up, the tested form may be a part): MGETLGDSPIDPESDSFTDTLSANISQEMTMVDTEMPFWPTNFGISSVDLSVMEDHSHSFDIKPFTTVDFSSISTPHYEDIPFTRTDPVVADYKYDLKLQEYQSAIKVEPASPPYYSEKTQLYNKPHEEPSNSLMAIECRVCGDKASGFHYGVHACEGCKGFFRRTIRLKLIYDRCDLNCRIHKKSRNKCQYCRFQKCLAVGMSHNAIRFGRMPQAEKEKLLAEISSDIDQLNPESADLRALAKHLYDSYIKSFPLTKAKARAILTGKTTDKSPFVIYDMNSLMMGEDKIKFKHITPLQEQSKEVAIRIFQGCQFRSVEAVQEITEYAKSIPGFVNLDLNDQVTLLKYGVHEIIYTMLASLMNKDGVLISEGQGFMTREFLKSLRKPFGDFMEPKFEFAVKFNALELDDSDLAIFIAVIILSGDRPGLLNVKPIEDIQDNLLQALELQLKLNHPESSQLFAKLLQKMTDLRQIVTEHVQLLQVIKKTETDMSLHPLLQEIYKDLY
Procedure, shortened: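 Multiplexed transactivation in transfected HepG2 liver cells. Gal4-chimeric receptor activity reported as induced reporter transcript after 24 h.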

[4] = biological target: mouse Peroxisome Proliferator-activated Receptor gamma (PPARg), Pparg (gene 19016) (UniProt P37238); test: ATG_mPPARg_XSP2: Attagene TRANS-FACTORIAL Multi-Species (XSP2) HepG2 Assay for mouse Peroxisome Proliferator-activated Receptor gamma (PPARg) (AID 2283830);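 also: hits are gains in reporter mRNA above DMSO so AC50 marks activation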
Chain of mouse Peroxisome Proliferator-activated Receptor gamma (PPARg), Pparg (gene 19016) (P37238 whole entry, looked up, the tested form may be a part): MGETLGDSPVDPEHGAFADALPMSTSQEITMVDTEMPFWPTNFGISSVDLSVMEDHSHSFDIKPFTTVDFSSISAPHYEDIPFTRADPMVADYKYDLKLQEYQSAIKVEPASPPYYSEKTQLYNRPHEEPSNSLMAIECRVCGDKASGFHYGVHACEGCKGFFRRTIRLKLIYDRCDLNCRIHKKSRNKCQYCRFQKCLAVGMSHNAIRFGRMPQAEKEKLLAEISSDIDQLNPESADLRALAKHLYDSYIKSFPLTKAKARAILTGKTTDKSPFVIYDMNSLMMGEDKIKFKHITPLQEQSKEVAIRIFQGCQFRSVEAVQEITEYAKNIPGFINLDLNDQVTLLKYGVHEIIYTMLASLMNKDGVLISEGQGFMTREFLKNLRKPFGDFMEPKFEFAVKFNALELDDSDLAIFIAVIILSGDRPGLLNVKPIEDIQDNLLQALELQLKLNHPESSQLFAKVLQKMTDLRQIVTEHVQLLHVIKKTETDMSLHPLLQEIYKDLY
Procedure, shortened: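 HepG2 cells transiently transfected with GAL4-UAS reporter units for chimeric NR-Gal4 proteins including mouse PPARg, exposed 24 h; medium contained 3 nM 6-alpha-fluorotestosterone and 1.5 nM norgestrel. Reporter mRNA quantified by RT-PCR, HpaI digestion and capillary electrophoresis, vs DMSO.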

[5] = biological target: Nuclear receptor subfamily 1 group I member 2 (Mus musculus) (UniProt O54915); test: ATG_mPXR_XSP2: Attagene TRANS-FACTORIAL Multi-Species (XSP1) HepG2 Assay for mouse Pregnane X Receptor (PXR) (AID 2283831)
Chain of Nuclear receptor subfamily 1 group I member 2 (Mus musculus) (O54915 whole entry, looked up, the tested form may be a part): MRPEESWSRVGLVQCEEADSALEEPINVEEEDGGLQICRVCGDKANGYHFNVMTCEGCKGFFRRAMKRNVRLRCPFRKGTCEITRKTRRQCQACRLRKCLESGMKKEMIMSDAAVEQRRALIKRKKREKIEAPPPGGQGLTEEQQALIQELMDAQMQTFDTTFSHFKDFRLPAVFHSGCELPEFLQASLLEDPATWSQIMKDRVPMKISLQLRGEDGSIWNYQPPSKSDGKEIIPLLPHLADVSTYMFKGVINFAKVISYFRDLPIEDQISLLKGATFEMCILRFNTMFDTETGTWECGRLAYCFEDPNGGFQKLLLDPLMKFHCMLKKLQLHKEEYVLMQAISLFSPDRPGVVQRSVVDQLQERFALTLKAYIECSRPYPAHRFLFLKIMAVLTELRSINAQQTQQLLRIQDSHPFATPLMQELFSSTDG
Procedure, shortened: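 Human liver HepG2 cells expressing exogenous receptor-GAL4 chimeras were exposed to test chemicals for 24 h. Induction of reporter mRNA was scored as gain of fluorescence signal over DMSO controls.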

[6] = biological target: zebrafish Thyroid Hormone Receptor alpha (TRa), thraa (gene 30670) (UniProt Q98867); test: ATG_zfTRa_XSP2: Attagene TRANS-FACTORIAL Multi-Species (XSP1) HepG2 Assay for zebrafish Thyroid Hormone Receptor alpha (TRa) (AID 2283832);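 also: actives raise zebrafish TRa-Gal4 reporter transcript above DMSO baseline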
Chain of zebrafish Thyroid Hormone Receptor alpha (TRa), thraa (gene 30670) (Q98867 whole entry, looked up, the tested form may be a part): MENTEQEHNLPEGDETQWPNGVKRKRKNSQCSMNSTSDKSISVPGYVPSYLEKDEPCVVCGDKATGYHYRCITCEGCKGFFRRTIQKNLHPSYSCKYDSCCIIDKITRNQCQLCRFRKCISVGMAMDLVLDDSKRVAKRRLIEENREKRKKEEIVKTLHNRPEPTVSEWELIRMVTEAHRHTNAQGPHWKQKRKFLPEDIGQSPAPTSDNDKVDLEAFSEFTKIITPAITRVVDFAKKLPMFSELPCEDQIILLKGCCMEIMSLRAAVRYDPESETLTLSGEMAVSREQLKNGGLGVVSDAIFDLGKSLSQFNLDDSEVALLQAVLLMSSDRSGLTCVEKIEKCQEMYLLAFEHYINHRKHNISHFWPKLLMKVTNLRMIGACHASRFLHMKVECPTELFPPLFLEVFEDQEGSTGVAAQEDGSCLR
Procedure, shortened: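 HepG2 transiently transfected with GAL4-UAS reporter units and chimeric zebrafish TRa-Gal4; reporter mRNA quantified after 24 h dosing by RT-PCR, HpaI digestion and capillary electrophoresis fluorescence. Gain of signal vs DMSO; XSP2 medium contains 3 nM 6-alpha-fluorotestosterone, 1.5 nM norgestrel.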

[7] = system: zebrafish Peroxisome Proliferator-activated Receptor gamma (PPARg), gene 557037; test: ATG_zfPPARg_XSP2: Attagene TRANS-FACTORIAL Multi-Species (XSP2) HepG2 Assay for zebrafish Peroxisome Proliferator-activated Receptor gamma (PPARg) (AID 2283833);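 also: reporter mRNA from a zebrafish PPARg GAL4 chimera measured by RT-PCR and capillary electrophoresis; actives increase reporter signal over DMSO so AC50 reflects activation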
Procedure, shortened: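 Cell-based transactivation of a chimeric zebrafish PPARg-GAL4 receptor was assessed in transiently transfected HepG2 cells after 24 h of treatment. Reporter mRNA induction, detected fluorescently after RT-PCR, was analysed in the positive direction against DMSO.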

[8] = system: turtle Thyroid Hormone Receptor, alpha (TRa), gene 101949057; test: ATG_trTRa_XSP2: Attagene TRANS-FACTORIAL Multi-Species (XSP1) HepG2 Assay for turtle Thyroid Hormone Receptor, alpha (TRa) (AID 2283834);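 also: hits raise reporter mRNA over the DMSO baseline so AC50 marks activators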
Procedure, shortened: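 Gain-of-signal reporter transcription measured in transiently transfected HepG2 at 24 h post-dose. Fluorescent RT-PCR products were resolved by capillary electrophoresis and compared with DMSO vehicle.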

[9] = ATG_M_61_XSP2: Attagene TRANS-FACTORIAL Multi-Species (XSP2) HepG2 Assay for M61 Transcription Factor (Internal Marker) (AID 2283835; active = hit-call score of the fitted dose curve at least 0.9, where 1 is the maximum; inactive = score below 0.9;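 also: reporter mRNA of an internal background marker read by RT-PCR and capillary electrophoresis; active means a rise in signal above the DMSO baseline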)
Procedure, shortened: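 HepG2 cells transiently transfected with multiple GAL4-UAS reporter units; 3 nM 6-alpha-fluorotestosterone and 1.5 nM norgestrel present to stimulate androgen receptor. After 24 h compound exposure, reporter mRNA measured by RT-PCR and capillary electrophoresis fluorescence, gain-of-signal versus DMSO baseline.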

[10] = biological target: zebrafish Thyroid Hormone Receptor beta (TRb), thrb (gene 30607) (UniProt Q9PVE4); test: ATG_zfTRb_XSP2: Attagene TRANS-FACTORIAL Multi-Species (XSP1) HepG2 Assay for zebrafish Thyroid Hormone Receptor beta (TRb) (AID 2283836)
Chain of zebrafish Thyroid Hormone Receptor beta (TRb), thrb (gene 30607) (Q9PVE4 whole entry, looked up, the tested form may be a part): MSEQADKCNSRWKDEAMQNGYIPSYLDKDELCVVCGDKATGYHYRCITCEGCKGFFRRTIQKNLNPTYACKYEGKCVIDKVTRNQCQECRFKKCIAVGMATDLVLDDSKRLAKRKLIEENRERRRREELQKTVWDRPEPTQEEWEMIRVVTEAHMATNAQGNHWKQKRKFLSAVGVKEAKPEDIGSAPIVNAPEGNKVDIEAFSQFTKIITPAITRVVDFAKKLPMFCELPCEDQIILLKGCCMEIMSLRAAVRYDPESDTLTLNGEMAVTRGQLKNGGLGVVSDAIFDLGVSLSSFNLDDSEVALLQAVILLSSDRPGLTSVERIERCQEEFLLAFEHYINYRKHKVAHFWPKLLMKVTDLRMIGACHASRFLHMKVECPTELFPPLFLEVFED
Procedure, shortened: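 HepG2 cells transiently transfected with chimeric zebrafish TRb-GAL4 reporter units, dosed 24 h with 3 nM 6-alpha-fluorotestosterone and 1.5 nM norgestrel present. Reporter mRNA quantified by RT-PCR and capillary electrophoresis; gain fitted against DMSO.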

[11] = biological target: human Thyroid hormone Receptor alpha (TRa), THRA (gene 7067) (UniProt P10827); test: ATG_hTRa_XSP2: Attagene TRANS-FACTORIAL Multi-Species (XSP2) HepG2 Assay for human Thyroid hormone Receptor alpha (TRa) (AID 2283838)
Chain of human Thyroid hormone Receptor alpha (TRa), THRA (gene 7067) (P10827 whole entry, looked up, the tested form may be a part): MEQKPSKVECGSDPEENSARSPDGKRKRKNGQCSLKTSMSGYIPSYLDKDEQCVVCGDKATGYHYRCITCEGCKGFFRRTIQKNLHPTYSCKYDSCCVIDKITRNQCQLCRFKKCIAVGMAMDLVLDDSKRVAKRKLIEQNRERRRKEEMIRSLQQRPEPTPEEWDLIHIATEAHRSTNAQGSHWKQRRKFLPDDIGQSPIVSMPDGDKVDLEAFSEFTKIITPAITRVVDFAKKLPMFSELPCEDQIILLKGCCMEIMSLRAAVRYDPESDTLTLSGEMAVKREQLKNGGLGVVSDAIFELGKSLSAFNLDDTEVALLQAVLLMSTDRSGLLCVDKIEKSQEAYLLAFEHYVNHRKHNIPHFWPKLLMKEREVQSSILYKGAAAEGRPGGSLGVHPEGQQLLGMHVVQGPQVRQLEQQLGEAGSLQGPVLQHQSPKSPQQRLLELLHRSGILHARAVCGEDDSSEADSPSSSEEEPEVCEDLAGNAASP
Procedure, shortened: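 HepG2 cells were transiently transfected with GAL4-UAS reporter units for chimeric human TRa-Gal4 and dosed for 24 hours, with 3 nM 6-alpha-fluorotestosterone and 1.5 nM norgestrel present. Reporter mRNA was quantified by RT-PCR, FAM labelling and capillary electrophoresis, with gain of signal fitted versus DMSO.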

[12] = biological target: frog Thyroid hormone Receptor alpha (TRa), thra-a (gene 397942) (UniProt P15204); test: ATG_frTRa_XSP2: Attagene TRANS-FACTORIAL Multi-Species (XSP2) HepG2 Assay for frog Thyroid hormone Receptor alpha (TRa) (AID 2283839)
Chain of frog Thyroid hormone Receptor alpha (TRa), thra-a (gene 397942) (P15204 whole entry, looked up, the tested form may be a part): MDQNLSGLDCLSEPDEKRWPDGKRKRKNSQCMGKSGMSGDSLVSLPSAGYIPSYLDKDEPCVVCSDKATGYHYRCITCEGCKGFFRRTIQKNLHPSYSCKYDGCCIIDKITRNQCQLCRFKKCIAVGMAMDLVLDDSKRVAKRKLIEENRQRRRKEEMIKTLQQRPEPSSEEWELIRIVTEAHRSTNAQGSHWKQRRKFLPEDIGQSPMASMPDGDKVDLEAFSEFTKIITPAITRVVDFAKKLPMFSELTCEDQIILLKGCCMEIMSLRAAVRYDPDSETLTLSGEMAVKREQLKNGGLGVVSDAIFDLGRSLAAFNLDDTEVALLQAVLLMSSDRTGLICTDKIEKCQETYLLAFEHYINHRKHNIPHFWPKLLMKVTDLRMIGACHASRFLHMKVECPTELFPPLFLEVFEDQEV
Procedure, shortened: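 Frog thyroid receptor alpha was tested as an exogenous NR-Gal4 fusion in transiently transfected HepG2 cells. After 24 h chemical treatment, reporter mRNA induction was quantified by RT-PCR and capillary electrophoresis, with gain-of-signal analysed relative to DMSO.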

[13] = biological target: human Thyroid hormone Receptor beta (TRb), THRB (gene 7068) (UniProt P10828); test: ATG_hTRb_XSP2: Attagene TRANS-FACTORIAL Multi-Species (XSP2) HepG2 Assay for human Thyroid hormone Receptor beta (TRb) (AID 2283840);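 also: actives raise reporter mRNA so potency reflects agonist-like gain of signal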
Chain of human Thyroid hormone Receptor beta (TRb), THRB (gene 7068) (P10828 whole entry, looked up, the tested form may be a part): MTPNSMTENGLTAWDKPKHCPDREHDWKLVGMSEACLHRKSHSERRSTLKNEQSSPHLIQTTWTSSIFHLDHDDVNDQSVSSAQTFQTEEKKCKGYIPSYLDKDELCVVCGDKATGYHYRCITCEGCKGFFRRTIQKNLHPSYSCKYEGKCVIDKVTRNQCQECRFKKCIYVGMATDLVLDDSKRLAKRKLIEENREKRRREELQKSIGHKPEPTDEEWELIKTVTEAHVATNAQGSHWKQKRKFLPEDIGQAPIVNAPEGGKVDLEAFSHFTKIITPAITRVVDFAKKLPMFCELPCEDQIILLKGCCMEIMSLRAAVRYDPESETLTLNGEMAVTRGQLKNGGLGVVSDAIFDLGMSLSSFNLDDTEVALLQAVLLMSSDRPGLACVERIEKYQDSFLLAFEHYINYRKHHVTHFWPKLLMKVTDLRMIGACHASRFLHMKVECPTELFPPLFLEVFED
Procedure, shortened: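 In this cell-based multiplex, HepG2 liver cells carrying transfected GAL4-UAS reporter constructs are exposed to chemical for 24 hours, then reporter transcripts are measured by RT-PCR with capillary electrophoresis, scored as gain of signal against DMSO.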

[14] = CEETOX_H295R_OHPREG_noMTC: CeeTox H295R High-throughput Steroidogenesis Assay for OH-Pregnenolone (OHPREG), maximum tolerated concentration (MTC) filtered results only (AID 2283912; active = hit-call score of the fitted dose curve at least 0.9, where 1 is the maximum; inactive = score below 0.9); details: actives raise or lower the signal
Procedure, shortened: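 H295R human adrenal cells, forskolin-prestimulated (10 uM, 48 h), then exposed to test chemical in 0.1% DMSO for 48 h. 17alpha-hydroxypregnenolone in medium measured by HPLC-MS/MS after MTBE extraction; bidirectional fit versus DMSO, concentrations not MTC-filtered.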

[15] = CEETOX_H295R_OHPROG_noMTC: CeeTox H295R High-throughput Steroidogenesis Assay for OH-Progesterone (OHPROG), maximum tolerated concentration (MTC) filtered results only (AID 2283914; active = hit-call score of the fitted dose curve at least 0.9, where 1 is the maximum; inactive = score below 0.9); details: actives raise or lower the signal
Procedure, shortened: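 H295R human adrenal cells prestimulated 48 h with 10 uM forskolin, then exposed 48 h to test chemical (0.1% DMSO final). Medium 17alpha-hydroxyprogesterone extracted with MTBE, quantified by HPLC-MS/MS; bidirectional fit versus DMSO, concentrations not MTC-filtered.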

[16] = ATG_XTT_Cytotoxicity_XSP2: Cytotoxicity Assessment in the Attagene TRANS-FACTORIAL Multi-Species (XSP2) HepG2 Assay (AID 2283837)
Procedure, shortened: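 HepG2 cells, transiently transfected with multiple reporter constructs, exposed to chemical for 24 h. Cell number assessed with XTT fluorescence read-out; loss of signal fitted relative to DMSO.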

Measured: AC50

CCCCCCCCSCCO
inactive: [1]

C=C1CC[C@H](O)C/C1=C/C=C1\CCC[C@]2(C)[C@@H]([C@H](C)/C=C/[C@H](C)C(C)C)CC[C@@H]12
inactive: [1]

[O-]n1ccccc1=S.[O-]n1ccccc1=S.[Zn+2]
active: [1] 18.1 µM

c1ccc(Oc2ccccc2)cc1
inactive: [1]

BrCc1cccc(Oc2ccccc2)c1
inactive: [5] | [6] | [7] | [8] | [9] | [10] | [11] | [12] | [13] | [1]
active: [2] 15.7 µM and 10.2 µM | [3] 58.6 µM and 35.6 µM | [4] 66.6 µM and 39 µM | [5] 27.7 µM

O=C(Nc1ccc2c(O)c(N=Nc3ccc(N=Nc4ccc(S(=O)(=O)O)cc4)cc3)c(S(=O)(=O)O)cc2c1)c1ccccc1
inactive: [14] | [15]

O=c1c(O)c(-c2ccc(O)cc2)oc2cc(O)cc(O)c12
active: [2] 1.75 µM and 945 nM | [3] 12.5 µM and 7.02 µM | [4] 12 µM
inactive: [5] | [6] | [7] | [8] | [9] | [10] | [16] | [11] | [12] | [13] | [1]

CCOC(=O)[C@@H](C)Oc1ccc(Oc2nc3ccc(Cl)cc3o2)cc1
inactive: [1]

Clc1ccc(C(c2ccccc2Cl)C(Cl)Cl)cc1 (stereo not given)
inactive: [3] | [4] | [6] | [7] | [9] | [10] | [11] | [12] | [13] | [1]
active: [2] 1.34 µM and 1.64 µM | [5] 5.19 µM and 5.09 µM | [16] 100 µM

C=C(C)C(=O)OCCOC1CC2CC1C1C=CCC21 (stereo not given)
inactive: [1]

CCCCCCCCCCCCN1CCCCCC1=O
inactive: [1]
